Source: PubChem
FBPA Giardia inh = Giardia lamblia aldolase inhibition; purified Giardia FBPA; 0.71% of 290,000 active; AID 2451; A8B2U2; Potency, µM (top dose mostly 59.6 µM), hits mostly inhibitors; note: nearly all actives have a fitted effect of over 55% in size
Target sequence (A8B2U2 whole entry, looked up): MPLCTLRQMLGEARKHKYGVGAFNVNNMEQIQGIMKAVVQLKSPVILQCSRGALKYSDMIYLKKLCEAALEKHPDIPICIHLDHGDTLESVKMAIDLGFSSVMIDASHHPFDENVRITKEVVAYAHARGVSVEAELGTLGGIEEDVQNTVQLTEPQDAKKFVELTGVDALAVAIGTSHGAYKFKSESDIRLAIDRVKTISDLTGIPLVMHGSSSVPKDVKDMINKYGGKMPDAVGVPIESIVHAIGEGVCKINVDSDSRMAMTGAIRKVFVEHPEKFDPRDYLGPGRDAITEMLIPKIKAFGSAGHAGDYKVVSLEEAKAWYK
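Giardia FBPA (40 nM reagent) was preincubated 10 min at RT with compound (up to 57.5 uM final), then substrate plus GAPDH/TPI/NAD/arsenate coupling system with diaphorase/resazurin was added; resorufin fluorescence (525/598 nm) was read after 20 min.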
AMA1 RON2 block = AMA1-RON2 (P. falciparum) interaction inhibition. Potency, µM (series often up to 58.2 µM), actives largely listed as inhibitors. 0.2% of 360,000 active. AlphaScreen AMA1-biotinylated RON2 peptide binding; note: nearly all actives have a fitted effect of over 45% in size
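AMA1 (3D7) with his tag at 25 nM final met compounds first, then biotinylated RON2 peptide at 25 nM; detection used donor plus acceptor beads, 10 µg/mL apiece, read by AlphaScreen after 30 min at room temperature.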
AmpC inh detg = inhibitors of E. coli AmpC beta-lactamase with detergent; 0.041% of 370,000 active; AID 485294; P00811; AmpC hydrolysis of nitrocefin, absorbance 480 nm, 0.01% Triton; Potency, µM (titrated, usually from 114 µM), actives largely listed as inhibitors; note: nearly all actives have a fitted effect of over 25% in size
Target sequence (P00811 whole entry, looked up): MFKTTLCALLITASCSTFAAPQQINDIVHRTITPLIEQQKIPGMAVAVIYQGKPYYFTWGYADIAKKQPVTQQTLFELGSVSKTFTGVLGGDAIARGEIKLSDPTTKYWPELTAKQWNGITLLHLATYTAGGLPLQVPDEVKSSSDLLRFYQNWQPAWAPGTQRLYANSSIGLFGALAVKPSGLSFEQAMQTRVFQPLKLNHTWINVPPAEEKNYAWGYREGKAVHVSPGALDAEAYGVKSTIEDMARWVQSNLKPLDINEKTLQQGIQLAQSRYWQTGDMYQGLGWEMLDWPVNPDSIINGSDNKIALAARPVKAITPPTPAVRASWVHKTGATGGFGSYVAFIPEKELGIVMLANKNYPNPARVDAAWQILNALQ
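20 mM phosphate pH 7.0 + 0.01% (detergent screen) or 0.0001% Triton X-100; 5.3 nM AmpC reagent; cpd preinc 15 min RT; nitrocefin (800 uM stock) to start; A480 q20 s × 4 min; Activity was normalised to no-enzyme and no-compound control wells.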
AmpC no deterg = inhibitors of E. coli AmpC beta-lactamase without detergent; P00811; AmpC nitrocefin hydrolysis, absorbance 480 nm, 0.0001% Triton; Potency, µM (top dose mostly 57.1 µM), hits mostly inhibitors; 0.52% of 330,000 active; AID 485341; note: nearly all actives have a fitted effect of over 20% in size
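AmpC (5.3 nM in the dispensed reagent) in 20 mM phosphate pH 7.0 with 0.01% (detergent screen) or 0.0001% Triton X-100 was preincubated with compounds for 15 min at room temperature. Nitrocefin was then added from an 800 uM solution, and hydrolysis was followed at 480 nm.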
Numbers stand for hits; 0 = inactive; ? = inconclusive; - = not tested or not shown; [ ] = dose if it differs, or a comment. Compounds with a hit are over-represented: about 1.1% of the library has one in this group of screens. Calls come from the whole dose curve; as a rule, active = well fitted curve in the direction sought with a large enough effect; inconclusive = small, poorly fitted or top-dose-only effect, or another doubt; inactive = no such curve, though single readings can be large; an effect the other way counts as inactive or inconclusive.

SMILES	FBPA Giardia inh	AMA1 RON2 block	AmpC inh detg	AmpC no deterg
CS(=O)(=O)Nc1cccc(NC(=O)C2Cc3c(-c4cccc(F)c4)ccnc3O2)c1 (centres undefined)	-	0	-	-
COc1cc(CN2CCN(C(=O)CC(C)C)CC2)cc(OC)c1OC	?	?	0	0
COCCCNC(=O)c1ccc2c3c(onc13)-c1ccccc1C2=O	0.889µM	?	0	0
COc1ccc(Br)cc1CNC(=O)c1cnc2sc(N3CCC(C)CC3)nn2c1=O	-	-	0	-
Cc1ccc(Nc2nnc(SCC(=O)c3ccc(O)cc3O)s2)cc1	0	0	0	11.2µM
CC(=O)Nc1sc2c(c1C(N)=O)CCN(Cc1ccccc1)C2	0	0	0	0
CCc1ccc(NC(=O)C2CCN(c3cc(C)nc4c(-c5ccc(Cl)cc5)c(C)nn34)CC2)cc1	-	-	0	-
O=C(/C=C/c1ccc(N2CCCCC2)c([N+](=O)[O-])c1)c1ccc(S(=O)(=O)N2CCCC2)cc1	0	0	0	0
O=c1[nH]c2ccc(Cl)cc2c(-c2ccccc2)c1SC(=S)N1CCCCC1	0	0	0	10µM
Cc1cc(OCCn2cc(/C(N)=N/O)c3ccccc32)ccc1Cl	0	0	?	15.8µM
COc1cc(/C=N/NC(=O)c2ccc(-n3cccc3)cc2)ccc1O	0	0	0	14.1µM
O=C(c1ccccc1)c1ccc2nc(-c3ccco3)c(-c3ccco3)nc2c1	?	?	0	25µM
O=C(NCCO)c1ccc2nc(-c3ccco3)c(-c3ccco3)nc2c1	?	?	0	0
Cc1ccc(-c2ccc(/C=N/NC(=S)Nc3ccccc3)o2)cc1[N+](=O)[O-]	0	0	0	3.55µM
CCN1CCCc2cc(CN(CCN3CCOCC3)C(=S)Nc3cccc(C)c3)ccc21	0	14.1µM	0	0
CCOc1ccc(-n2c(SCC(=O)NCc3ccco3)nnc2-c2c[nH]c3ccccc23)cc1	0	0	?	1.4µM
CCN(CC)c1ccc(NC(=O)Nc2ccc(C(C)=O)cc2)cc1	0	0	0	0.28µM
On1c2c(c3c4nonc4ccc31)CCCC2	5.61µM	-	?	0
Oc1ccc2ccccc2c1C=NC12CN3CCN(CN(C3)C1)C2	14.1µM	0	0	0
O=C(CSc1cccc[n+]1[O-])N1CCCCCC1	0	0	0	0
COc1ccccc1NC(=O)c1sc2ncn(Cc3ccc(C)cc3)c(=O)c2c1C	0	0	0	0.316µM
CS(=O)(=O)N1CCC2(CC1)CN(Cc1ccc(C#N)cc1)C2	0	-	-	-
COc1ccc(CCNC(=O)CSc2n[nH]c(N)n2)cc1OC	0	0	?	0
COc1cccc2c(=O)n(CC(=O)Nc3ccccc3)ccc12	0	0	0	50.1µM
Cc1[nH][nH]c(=O)c1C(c1c(C)[nH][nH]c1=O)c1cn(C)c2ccccc12	2.81µM	0	0	0
SMILES	FBPA Giardia inh	AMA1 RON2 block	AmpC inh detg	AmpC no deterg
COc1cc(OC)cc(C2=Nn3c(nnc3-c3cccc(OC)c3)SC2)c1	0	-	-	-
O=C(NCC(c1ccco1)N1CCc2ccccc21)C(=O)Nc1ccccc1 (centres undefined)	-	0	?	10µM
COc1ccc(NC(=O)Cc2c[nH]c3ccccc23)cc1S(=O)(=O)N1CCOCC1	0	0	0	0
CC(NC(=O)Nc1ccc(Cl)cc1)c1ccc2c(c1)OCO2 (centres undefined)	0	0	?	8.9µM
COc1ccc(O)c(C(=O)c2coc(=N)c(C(=O)Nc3ccc(SC(F)F)cc3)c2)c1	0	0	0	14µM
Cc1sc2nc(CN(C(=O)NC3CCCCC3)C3CCCC3)[nH]c(=O)c2c1C	0	0	0	0
O=C1S/C(=C/c2ccccc2)C(=O)N1CC(O)Cn1c2ccccc2c2ccccc21 (centres undefined)	0	0	0	15.8µM
Cc1cc(NC(c2cccnc2)c2ccc3cccnc3c2O)no1 (centres undefined)	0	20µM	0	0
CN(C)c1ccc(C=c2c3ccccc3n3c2cc(-c2ccc(Cl)cc2)[n+]3C)cc1	-	18µM	-	-
O=C(COC(=O)c1n[nH]c2ccccc12)Nc1ccccc1	0	0	0	0
COc1ccc(CNC(=O)Cc2c(C)c3cc4c(C)coc4cc3oc2=O)cc1	-	-	0	-
Cc1cc(Nc2cc(F)ccc2C)n2ncnc2n1	0	0	0	28.2µM
COc1ccc(-c2csc(Nc3ncccc3C)n2)cc1OC	0	0	?	0
CC(C)c1ccc(N(C(=O)c2snc(C(N)=O)c2N)C(C(=O)NCC2CCCO2)c2ccc(N(C)C)cc2)cc1 (centres undefined)	0	14µM	0	0
Cn1c(SCC(=O)NCc2ccco2)nnc1-c1c[nH]c2ccccc12	0	0	?	0
O=C(NNC(=O)c1ccccc1O)c1cc2ccccc2o1	-	0	0	0
Oc1cc2c(cc1O)C1c3ccc(O)c(O)c3OCC1(O)C2 (centres undefined)	6.3µM	2µM	0	0
O=C1NC[C@H](Cc2ccccc2)N(CC2CCN(CCC34CC5CC(CC(C5)C3)C4)CC2)C1=O	-	0	-	-
CCc1ccc(-c2nn(CC(=O)NC3CCCC3)c3c2cnc2ccc(C)cc23)cc1	-	-	0	-
O=C(NNc1nc(-c2ccccc2)cs1)c1cccs1	0	0	0	8.9µM
CS(=O)(=O)N(CC(=O)N/N=C/c1cc([N+](=O)[O-])ccc1Cl)c1ccccc1	?	0	0	0
O=C(C(=O)N1CCN(c2ccccc2F)CC1)c1ccccc1	-	0	-	-
CCOc1ccc(/C=N/NC(=O)c2[nH]c3ccc(C)cc3c2C)cc1	0	0	0	0
CN(C)c1ccc(C=c2c3cc([N+](=O)[O-])ccc3n3c2cc(-c2ccccc2)[n+]3C)cc1	-	8.9µM	-	-
COc1ccc(Oc2nc3c(c(=O)n(C)c(=O)n3C)n2Cc2ccccc2Cl)cc1	-	-	0	-
SMILES	FBPA Giardia inh	AMA1 RON2 block	AmpC inh detg	AmpC no deterg
C=CCN1C=C/C(=C\C=C(C#N)C#N)c2ccccc21	0	14.1µM	0	0
COc1ccc(C2CC(c3ccccc3)Oc3ccc(C(C)(C)C)cc32)cc1 (centres undefined)	0	-	-	-
N/C(=N\c1nc2ccccc2o1)NC(=O)/C=C/c1ccccc1	0	0	0	5.01µM
CC1CCC(NC(=O)C2(C)CCC(=O)N2Cc2cccnc2)CC1 (centres undefined)	0	0	?	44.7µM
COc1ccc(CCNC(=O)c2cc3sc(Cl)cc3n2C)cc1OC	0	0	?	50.1µM
COc1cccc2c(=O)n(CC(=O)N3CCCc4ccccc43)ccc12	0	0	?	0
O=S(=O)(c1ccccc1)N1CCN(S(=O)(=O)c2ccc(F)cc2)CC1	0	0	0	0
CC[C@H](C)[C@H](NC(=O)CNC(=O)[C@H](C)NC(=O)[C@H](C)N)C(=O)NCC(=O)N[C@H](C(=O)N[C@@H](CC(C)C)C(=O)N[C@H](C(=O)N[C@H](C(=O)O)C(C)C)[C@@H](C)O)[C@@H](C)CC	0	-	-	-
CCOc1ccccc1NC(=O)Cn1c(=O)n(-c2ccc(C)cc2)c(=O)c2c1cnn2C	-	-	0	-
CC(C)c1ccc(NC(=O)CSc2nc3ccccc3nc2Cc2ccccc2)cc1	-	-	0	-
Cc1cc(C)nc(SC2CC(=O)N(c3ccc(C)c(C)c3)C2=O)n1 (centres undefined)	0	0	0	0
